Molecules are shown by their SMILES. Records with an inconclusive call do not appear. A call without a number means that no potency is given here. Activity calls are given as the source filed them. Calls follow the shape of the dose curve; as a rule, active = well fitted inhibition curve with a large enough effect; inconclusive = small, poorly fitted or top-dose-only effect; inactive = no such curve, though single readings can be large or run the other way.
Potency is read from the fitted curve at half-maximal effect.

A short description of the assay: NS1 protein of Zika virus - qHTS assay to identify small molecule inhibitors in human HEK 293 cells (AID 1347053). Also: nearly all actives have a fitted effect of over 55% in size. As to conditions: HEK293 ZIKV MR766 infection, NS1 TR-FRET, 24 h; series mostly up to 46.1 µM. In a few lines:
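Readout was TR-FRET using paired anti-NS1 antibodies after 24 h infection of HEK 293 cells with ZIKV MR766 (MOI = 0.5). Compound preceded virus by 1 h; reduced signal reflects lower NS1 expression.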
Background: qHTS replaces the single test concentration by a dilution series.
Take `CCCCCCCCCCCCc1ccc(S(=O)(=O)Nc2nncs2)cc1`: the Potency result is “inactive”.

On to `C[C@@]12C[C@@]3(O)O[C@@H](O1)[C@]1(COC(=O)c4ccccc4)[C@@H]3C[C@@]12O[C@@H]1O[C@H](CO)[C@@H](O)[C@H](O)[C@@H]1O`, for which the Potency entry is “inactive”.

Consider `C=C1C[C@@]2(O)O[C@@]3(C[C@H]2C(C)C)[C@H](C)CC[C@H]13`, for which the Potency entry is “inactive”. As for `Cc1cnc(Nc2ccc(N3CCN(C)CC3)cc2)nc1Nc1cccc(S(=O)(=O)NC(C)(C)C)c1`, the Potency was 16.6 µM (active).

Turning to `O=c1[nH]c(=O)n([C@H]2C[C@@H](O)[C@@H](CO)O2)cc1C=CBr`, the Potency entry is “inactive”. `CC(=O)C1=C(O)C=C2Oc3c(C(C)=O)c(O)c(C)c(O)c3C2(C)C1=O` (stereo not drawn): the Potency result is “inactive”. The result for `CC(C)N(CC[C@H](c1ccccc1)c1cc(CO)ccc1O)C(C)C` reads “inactive”; that for `COc1ccc([C@@H]2CNC(=O)C2)cc1OC1CCCC1`, “inactive”; that for `CNC(=O)Nc1ccc(-c2nc(N3CC4CCC(C3)O4)c3cnn(C4CCC5(CC4)OCCO5)c3n2)cc1`, 16.6 µM (active). Regarding `CC(=O)N[C@H]1[C@@H]([C@H](O)[C@H](O)CO)OC(C(=O)O)=C[C@@H]1N=C(N)N`, the Potency result is “inactive”.

Turning to `CC(C)(C)c1nc2c3cc[nH]c(=O)c3c3cc(F)ccc3c2[nH]1`, the Potency entry was “inactive”. As to `CON=C(C(=O)N[C@@H]1C(=O)N2C(C(=O)O)=C(CSC(=O)c3ccco3)CS[C@H]12)c1csc(N)n1`, the Potency entry is “inactive”. Turning to `CC(=O)O[C@H]1C[C@@H]2CC[C@H]3[C@H]4C[C@H]([N+]5(C)CCCCC5)[C@@H](OC(C)=O)[C@@]4(C)CC[C@@H]3[C@@]2(C)C[C@H]1[N+]1(C)CCCCC1`, the Potency entry was “inactive”. Turning to `Cc1ccc2nc(NCCN)c3ncc(C)n3c2c1`, the Potency was 26.4 µM (active).

In the case of `CCc1cc(C(C)=NOCc2ccc(C3CCCCC3)c(C(F)(F)F)c2)ccc1CN1CC(C(=O)O)C1`, the Potency entry was “inactive”.

As for `Cc1cn([C@@H]2O[C@H](CO)[C@@H](O)[C@H]2F)c(=O)[nH]c1=O`, the Potency entry is “inactive”. On to `O=C(Nc1ccc(Oc2ccnc3[nH]ccc23)c(F)c1)c1cccn(-c2ccc(F)cc2)c1=O`, for which the Potency result is “inactive”. For the compound `CC1(C)O[C@@H]2C[C@H]3[C@@H]4CCC5=CC(=O)C=C[C@]5(C)[C@@H]4[C@@H](O)C[C@]3(C)[C@]2(C(=O)CO)O1`, the Potency result is “inactive”. The result for `Cc1cc(C(=O)NOCCO)c(Nc2ccc(I)cc2F)n(C)c1=O` reads “inactive”; that for `OCc1ccccc1O[C@@H]1O[C@H](CO)[C@H](O)[C@H](O)[C@H]1O`, “inactive”. `Cc1ccccc1C(=O)Nc1ccc(C(=O)N2CCCC(O)c3cc(Cl)ccc32)c(C)c1` (stereo not drawn): the Potency result is “inactive”. The result for `COc1ccc(Nc2cc(-c3cnc(N)nc3)nc(N3CCOCC3)n2)cn1` reads 16.6 µM (active); that for `O=C(O)CCCCC(CCSCc1ccccc1)SCc1ccccc1` (stereo not drawn), “inactive”. As to `Cc1noc(-c2ccc(CSCCC(=O)O)cc2)c1NC(=O)OC(C)c1ccccc1Cl` (stereo not drawn), the Potency result was “inactive”.

With `CCCCC(=O)O[C@]1(C(=O)CO)[C@@H](C)C[C@H]2[C@@H]3CCC4=CC(=O)C=C[C@]4(C)[C@@]3(F)[C@@H](O)C[C@@]21C`, the Potency entry is “inactive”. The result for `COc1cc(C)c(C=CC(C)=CC=CC(C)=CC(=O)O)c(C)c1C` reads “inactive”; that for `C[N+]1(C)[C@@H]2C[C@@H](OC(=O)C(O)(c3cccs3)c3cccs3)C[C@H]1[C@@H]1O[C@@H]12`, “inactive”; that for `CC1(C)[C@H](O[C@H]2O[C@H](C(=O)O)[C@@H](O)[C@H](O)[C@H]2O[C@@H]2O[C@H](C(=O)O)[C@@H](O)[C@H](O)[C@H]2O)CC[C@@]2(C)[C@H]1CC[C@]1(C)[C@H]2C(=O)C=C2[C@H]3C[C@@](C)(C(=O)O)CC[C@]3(C)CC[C@]21C`, “inactive”.

Consider `C[C@H](O)[C@@H]1C(=O)N2C(C(=O)O)=C(S[C@@H]3CN[C@H](CNS(N)(=O)=O)C3)[C@@H](C)[C@@H]12`, for which the Potency result is “inactive”. Regarding `CN[C@H]1[C@@H](O)[C@@H]2O[C@@H]3O[C@H](C)CC(=O)[C@]3(O)O[C@@H]2[C@@H](NC)[C@H]1O`, the Potency entry was “inactive”. With `NC1=N[C@H]2[C@H](CS[C@H]2CCCCC(=O)O)N1`, the Potency entry is “inactive”. Regarding `COC(=O)[C@@H]1CC2=CC(=O)CC[C@]2(C)[C@@]23O[C@@H]2C[C@@]2(C)[C@H](CC[C@@]24CCC(=O)O4)[C@@H]13`, the Potency result is “inactive”. With `O=C(C[C@@H]1CC=CCCC(=O)O[C@H](c2ccccc2)CNC1=O)NCc1ccc(Cl)cc1`, the Potency entry was “inactive”. For `CON=C(C(=O)N[C@@H]1C(=O)N2C(C(=O)O)=C(Cn3ccc(=N)n3CCO)CS[C@H]12)c1csc(N)n1`, the Potency result was “inactive”. For `CCN1CCN(C(=O)N[C@H](C(=O)N[C@@H]2C(=O)N3C(C(=O)O)=C(CSc4nnnn4C)CS[C@@H]23)c2ccc(O)cc2)C(=O)C1=O`, the Potency result was “inactive”. Regarding `N#CC(=Cc1ccc(O)c(O)c1)C(=O)NCc1ccccc1`, the Potency result was “inactive”. Regarding `OC[C@@H](O)[C@@H](O)[C@H](O)[C@@H](O)CO`, the Potency entry was “inactive”. Take `C=Cc1c(C)c2cc3nc(cc4[nH]c(cc5nc(cc1[nH]2)C(C)=C5CCC(=O)O)c(CCC(=O)OC)c4C)[C@@]1(C)C3=CC=C(C(=O)OC)[C@H]1C(=O)OC`: the Potency entry is “inactive”.
